Compounds without any hit were thinned out: in the full panel of roughly 83,000, 20% have a hit.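 48-hour exposure, single concentration, 96-well plates; percent growth endpoint where 0 means no net growth. Active: below 10.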 Calls of active or inactive are those of the source.

For one assay, the system named is OVCAR-8 ovarian. In words: NCI-60 one-dose screen, 48 h (100 = growth as untreated, 0 = no growth, -100 = all killed). The conditions noted are these: 10 µM unless noted.
For `O=C(CSc1nc2sc3c(c2c(=O)n1-c1ccc(Cl)cc1)CCCC3)NNC(=O)c1ccc(Br)cc1`, the growth is 34.3% (inactive). For `CN(C)c1ccc(/C=C/c2n(Cc3ccc4ccccc4c3)c3ccccc3[n+]2Cc2ccc3ccccc3c2)cc1`, the growth was -31.3% (active). On the same count and under the same terms, next, `COc1ccc2[nH]c(=O)cc(-n3ncc(C(=O)/C=C/c4cc(OC)c(OC)c(OC)c4)c3C)c2c1`: 14.5% (inactive); `COc1ccc(C(=O)C[n+]2cccc3c4ccccc4ccc32)cc1`: 25.9% (inactive); `CN1CCc2c(sc3ncnc(N/N=C/c4cccc(Cl)c4Cl)c23)C1`: -38.6% (active). Turning to `COc1ccc2[nH]c(O)c(N=Nc3nc(-c4ccccc4)cs3)c2c1`, the growth was 6.68% (active). Same read-out and setting: next, `COc1ccc(N=Nc2c(N)nn3c(N)c(C#N)c(-c4ccc(F)cc4)nc23)cc1`: 29.6% (inactive); `C=CCSc1nnc(-c2ccc(-c3nc4ccccc4[nH]3)cc2)o1`: 55.9% (inactive). On the same count and under the same terms, next, `Cc1oc(-c2ccccc2)nc1CN[C@@H]1C[C@@H]2C[C@H]([C@H]1C)C2(C)C`: 82.6% (inactive); `COc1ccc(NC2=C(I)C(=O)C(C)=C(C)C2=O)cc1`: -19.2% (active).

The test system of the next assay is OVCAR-5 ovarian. The description is as above. To be noted: 10 µM unless noted.
Consider `O=C(Nc1nc2ccccc2s1)Nc1ccccc1Cl`, for which the growth was 89.6% (inactive). The same measure, in the same setting: next, `Cc1ccc(C(=O)Nc2cc(-n3ccnc3C)cc(C(F)(F)F)c2)cc1C#Cc1cnc2cccnn12`: 7.14% (active); `O=C(c1ccc(O)cc1)C1[C@H](c2ccc(Cl)cc2)[C@@H](c2ccccc2)NC12C(=O)Nc1ccccc12` (stereo partly drawn): 9.48% (active). For the molecule `COc1ccc(-c2nc3ccc(-c4nnc(SCC(=O)Nc5ccc(/C(C)=N\O)cc5)o4)cc3[nH]2)cc1`, the growth was 113% (inactive). On the same count and under the same terms, next, `C[C@H]1[C@@H](CC(=O)N[C@@H](Cc2coc3ccccc23)B(O)O)O[C@@H]2OC3(C)CC[C@H]4[C@H](C)CC[C@@H]1[C@@]24O3`: -26.1% (active); `Cc1cc(C(NC(=O)C2CC3(CC(Nc4cccc5c4C(=O)N(C4CCC(=O)NC4=O)C5=O)C3)C2)c2ccc3c(c2)OC(F)(F)O3)c(O)c2ncccc12` (stereo not drawn): 35.1% (inactive).

With `NC(=O)c1ccc(-c2ccc3ncnc(N4CCc5cc(F)c(Cl)cc54)c3c2)cn1`, the growth was 73.5% (inactive). The same measure, in the same setting: next, `CCN1C(=O)N(CC)C2NNC(Sc3c(C(=O)O)c4ccccc4n(CCC(C)C)c3=O)=NC21` (stereo not drawn): 21.4% (inactive). Same read-out and setting: to `COc1ccc2[nH]c(O)c(N=Nc3nc(-c4ccc(Cl)cc4)cs3)c2c1` belongs 10.3% (inactive); to `CC[C@]12C=CCN3CC[C@@]4(c5ccc(OC)cc5N(C)[C@H]4[C@@](O)(C(=O)OC)[C@@H]1OC(=O)CCCC[P+](c1ccc(F)cc1)(c1ccc(F)cc1)c1ccc(F)cc1)[C@@H]32`, 49.7% (inactive). Still for that read-out and setting: to `COc1cccc(/C=C/c2nc3ccccc3c(=O)n2CC(=O)Nc2ccccc2)c1` belongs 65.9% (inactive); to `O=C(c1ccc(Cl)cc1)C1[C@H](c2ccccc2Cl)[C@@H](c2ccccc2)NC12C(=O)Nc1ccc(Br)cc12` (stereo partly drawn), -91.5% (active); to `O=C(CSc1nnc(-c2ccc(-c3nc4ccc(Cl)cc4[nH]3)cc2)o1)Nc1ccc(Cl)cc1`, 49.3% (inactive). On to `N#Cc1c(NC(=O)N2CCOCC2)n(-c2ccc(OC(F)(F)F)cc2)c2cc(F)ccc12`, for which the growth is 88.2% (inactive). The same measure, in the same setting: to `O=C(N/N=C/c1ccc(Cl)o1)c1[nH]c2ccc(Br)cc2c1-c1ccccc1` belongs -24.9% (active); to `CC1=C(C(=O)OCc2ccccc2)C(c2cccc3ccccc23)n2c(nc3ccccc32)N1` (stereo not drawn), 41% (inactive); to `CC1=NN(C2=NC(=O)C(CC(=O)Nc3ccccc3C(F)(F)F)S2)C(c2ccc(N(C)C)cc2)C1` (stereo not drawn), 86% (inactive). Still for that read-out and setting: next, `CN1C(=O)C2(C(C#N)=C(c3ccc(Cl)cc3)Nc3c2c(-c2ccccc2)nn3-c2ccccc2)c2ccccc21` (stereo not drawn): 96% (inactive); `O=[N+]([O-])c1cccc(-c2nnc3c(/C=C/c4ccc(F)cc4)nc4ccccc4n23)c1`: 108% (inactive); `COC(=O)c1cc(C(C)=O)n2c3ccccc3c3ccccc3c12`: 92.6% (inactive). Consider `CCCCCCCOc1ccc(S(=O)(=O)Nc2ccc(C)c(F)c2C(=O)O)cc1`, for which the growth is 107% (inactive). The same measure, in the same setting: to `COc1ccc2[nH]cc(-c3cc4nc(-c5cn(C)c6ncc(Br)cc56)cc(N)n4n3)c2c1` belongs -83.6% (active). On the same count and under the same terms, next, `COc1ccc2c(c1)N=c1c-2cc2c(O)[nH]c(=S)n2c1=O`: 53.5% (inactive); `CC(C)C[C@H](NC(=O)[C@@H]1CCCCCCCCCCC(=O)N[C@@H](CC(=O)N2CCC[C@@H]2C2CCCC2)C(=O)N1)B(O)O`: -36.8% (active). On the same count and under the same terms, to `O=C1NC(=S)/C(=C/c2cn(-c3ccccc3)nc2-c2ccccc2)S1` belongs 47.9% (inactive); to `CN(C)C(=O)c1cc(-c2ccc3ncnc(N4CCc5cc(F)c(Cl)cc54)c3c2)cnc1N`, -15% (active); to `N#C/C(=C/c1ccc(Cl)cc1)c1nnc(NC(=O)c2ccc(-n3c(=O)[nH]c4ccccc4c3=O)cc2)s1`, 83.9% (inactive). Consider `COc1c(B(O)O)cc(F)cc1-c1nc2c(F)cc3[nH]ncc3c2c2c1CCCC2`, for which the growth is 15.9% (inactive). The same measure, in the same setting: next, `O=C(CSc1nc2sc3c(c2c(=O)n1-c1ccc(Cl)cc1)CCCC3)NNC(=O)c1ccc(Br)cc1`: 58.8% (inactive); `CN(C)c1ccc(/C=C/c2n(Cc3ccc4ccccc4c3)c3ccccc3[n+]2Cc2ccc3ccccc3c2)cc1`: -97.6% (active); `COc1ccc2[nH]c(=O)cc(-n3ncc(C(=O)/C=C/c4cc(OC)c(OC)c(OC)c4)c3C)c2c1`: -26.3% (active). Same read-out and setting: to `COc1ccc(C(=O)C[n+]2cccc3c4ccccc4ccc32)cc1` belongs 58.3% (inactive); to `CN1CCc2c(sc3ncnc(N/N=C/c4cccc(Cl)c4Cl)c23)C1`, 88% (inactive). The same measure, in the same setting: next, `COc1ccc2[nH]c(O)c(N=Nc3nc(-c4ccccc4)cs3)c2c1`: 53.2% (inactive). Turning to `COc1ccc(N=Nc2c(N)nn3c(N)c(C#N)c(-c4ccc(F)cc4)nc23)cc1`, the growth was 95.9% (inactive). Same read-out and setting: next, `C=CCSc1nnc(-c2ccc(-c3nc4ccccc4[nH]3)cc2)o1`: 105% (inactive). Same read-out and setting: next, `Cc1oc(-c2ccccc2)nc1CN[C@@H]1C[C@@H]2C[C@H]([C@H]1C)C2(C)C`: 30.7% (inactive); `COc1ccc(NC2=C(I)C(=O)C(C)=C(C)C2=O)cc1`: 53.9% (inactive).
